PubChem BioAssay AID1259399 (Fisher Drug Discovery Resource Center, 2018)
Among all 160,000 compounds or so, about 240 (0.15%) were called active. Only a selection was taken, and actives are over-represented in it overall. Values without a mark were called inactive. Cut-off read from the data, not from the text of the source: active = inhibition above about 40%; inactive = the rest.

target: Cyclic GMP-AMP synthase (Mus musculus) (UniProt Q8C6L5); assay: inhibition of Mus musculus cGAS, primary biochemical chemiluminescence screen (AID 1259399); details: recombinant cGAS, Kinase-Glo ATP depletion luminescence; at 12.5 µM; stronger effect = higher value;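 note: 0% = negative control wells and 100% = reference inhibitor with no enzyme activity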
Sequence (Q8C6L5 whole entry, looked up): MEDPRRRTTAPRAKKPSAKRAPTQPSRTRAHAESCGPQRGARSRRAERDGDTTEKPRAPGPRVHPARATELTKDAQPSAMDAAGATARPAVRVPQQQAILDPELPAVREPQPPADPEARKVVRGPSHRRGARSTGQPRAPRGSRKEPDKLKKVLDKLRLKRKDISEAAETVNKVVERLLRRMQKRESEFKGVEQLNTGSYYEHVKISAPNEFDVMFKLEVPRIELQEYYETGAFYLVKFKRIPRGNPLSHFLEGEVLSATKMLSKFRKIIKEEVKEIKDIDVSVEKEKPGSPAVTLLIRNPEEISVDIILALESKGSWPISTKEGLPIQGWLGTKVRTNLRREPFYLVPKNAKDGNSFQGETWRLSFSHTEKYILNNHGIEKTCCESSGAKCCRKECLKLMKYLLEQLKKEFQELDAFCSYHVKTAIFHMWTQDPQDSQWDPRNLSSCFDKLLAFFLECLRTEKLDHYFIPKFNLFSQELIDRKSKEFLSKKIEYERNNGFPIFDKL

Compound	inhibition
CCc1nc2c(OCCOc3ccc(F)cc3)cccn2c1N(C)C(=O)c1ccncc1	-2.55%
CN(C)CCNc1cc(C(C)(C)C)nc2c(-c3ccc(Cl)cc3)cnn12	-0.291%
CN(C)c1ccc(/C=C/C=C2/SC(N)=NC2=O)cc1	-4.74%
Cc1[nH]c2c(c1C(=O)NCCOc1ccccc1F)C(=O)CCC2	-9.39%
Cc1ccccc1-n1c(SCCCC(=O)N2CCN(C(=O)COCc3ccccc3)C(C)C2)nnc1-c1ccco1 (configuration not stated)	-5.31%
C=CCN(C(=O)CCl)c1nc(-c2ccc(Cl)c(Cl)c2)cs1	72.2% (active)
CCc1nc2c(OCCOc3ccc(F)cc3)cccn2c1N(C)C(C)=O	-2.77%
COc1ccc(OC)c(CC(=O)NC2CC(C)(C)Cc3c2cnn3-c2cccc(F)c2)c1 (configuration not stated)	-9.44%
CCCC1(C2CCN(C(=O)[C@H]3C[C@@H]4C=C[C@H]3C4)CC2)NC(=O)N(CCc2cccs2)C1=O (some centres not stated)	-8.91%
CC(C)(C)S(=O)(=O)c1ccc2nn(CC(=O)Nc3ccc(Cl)cc3)c(=O)n2n1	-9.01%
Cc1ccc(C)c(NC(=O)Cn2nc3c(=O)n(-c4ccc(Br)cc4)ccn3c2=O)c1	-5.88%
COCc1nnc2sc(Cc3ccc4c(c3)CCCC4)nn12	79.1% (active)
COCCN(CCOC)Cc1cc(=O)oc2cc(-c3ccccc3)c(O)cc12	2.45%
COc1ccccc1C(=O)N1CCN(c2cccc(Cl)c2C)C(=O)C1C (configuration not stated)	51.1% (active)
O=C(Cn1nnc(-c2ccccc2)n1)Nc1c(F)cccc1F	4.62%
COCCCn1c(CN2CCCC(C(=O)c3ccccc3)C2)cnc1S(C)(=O)=O (configuration not stated)	-11%
N#Cc1ccc(-c2ccccc2)nc1SC(C(=O)O)c1ccccc1 (configuration not stated)	-4.77%
CC(C)Nc1cc(N2CC(c3ccccn3)C2)ncn1	-15.6%
CSc1cccc(NC(=O)NCCNc2cc(-n3ccnc3C)nc(C)n2)c1	-12.2%
CCc1ccc(NC(=O)CSc2nccn3nc(-c4ccc(C)cc4)cc23)cc1	-6.93%
Cc1cc2c(o1)CC(C)(C)CC2NS(=O)(=O)CCc1ccccc1 (configuration not stated)	-12.8%
CC(=O)N(CCN(C)C)c1nc2cc3c(cc2s1)OCO3	1.62%
CC(C)(C)c1cc(=O)n2[nH]cc(-c3ccc(Cl)cc3)c2n1	40% (active)
CC(C)CN(Cc1ccc(OS(=O)(=O)c2ccc(F)cc2)cc1)S(=O)(=O)c1ccc(Cl)cc1	-3.83%

Compound	inhibition
COc1cc(CN(C)C(=O)c2c(C)noc2-c2ccccc2Cl)cc(OC)c1OC	2.4%
CCc1cc(N2CCN(c3ccccc3F)CC2)nc(SCc2cccc(C(=O)NCC3CCCO3)c2)n1 (configuration not stated)	-4.77%
COc1cc([N+](=O)[O-])cc2sc(NC(=O)C(C)C)nc12	-2.21%
COc1ccccc1C(=O)N1CCN(CC(OCc2c(F)cccc2F)c2ccc(Cl)cc2)CC1 (configuration not stated)	-2.63%
O=C(c1ccc(F)cc1F)N1CCC(c2nc(-c3ccc4c(c3)OCO4)no2)CC1	-1.48%
O=C1NC2(CCN(C(=O)COc3ccccc3)CC2)Nc2ccc(Cl)c(Cl)c21	-6.89%
CCn1c(SCc2ccccc2OC(F)F)nnc1-c1c2c(nc3ccccc13)CCC2	-4.53%
Cc1ccc(S(=O)(=O)N(Cc2ccco2)Cc2nccn2Cc2ccc(C(F)(F)F)cc2)cc1	-8.05%
CCOCCCn1c(SCc2cc(F)ccc2C)nc2cc(S(=O)(=O)N3CCCC(C)C3)ccc21 (configuration not stated)	-6.92%
O=C(Nc1cccc(-c2cccc(-c3ccc(F)cc3)n2)c1)c1c(F)c(F)c(F)c(F)c1F	-6.45%
COc1ccccc1C(=O)N1CCC(n2c(=O)oc3ccc(Cl)cc32)CC1	-5.6%
CCOc1ccc(S(=O)(=O)Nc2ccc3oc(-c4ccccc4)cc3c2)cc1	-4.93%
C=CCN(Cc1cccnc1)C(=O)C1CCCN1C(=O)C1CCCCC1 (configuration not stated)	-14.1%
Cc1nnc(SCC(=O)Nc2cccc(Cl)c2)c2c1cnn2-c1ccc(F)cc1	-13.2%
CC1c2cccn2CCN1Cc1ccc(C#N)cc1F (configuration not stated)	-13.4%
Cc1ccccc1-n1cc(CN(C)C(=O)c2cn(Cc3cccc4ccccc34)nn2)cn1	-7.32%
N#Cc1ccc(-c2csc(NC(=O)c3cc([N+](=O)[O-])ccc3Cl)n2)cc1	-5.77%
CC1C(=O)N(c2ccc3c(c2)OCO3)CCN1C(=O)c1ccccc1Cl (configuration not stated)	0.748%
CC(Nc1ccc([N+](=O)[O-])cc1S(=O)(=O)N1CCOCC1)c1ccc(F)cc1F (configuration not stated)	-8.24%
CCOC(=O)C1=C(O)/C(=C\c2cc(O)cc(O)c2)SC1=Nc1cccc(C(F)(F)F)c1	-2.35%
CC1CCCC(NC(=O)c2cc(S(=O)(=O)N3CCCC3)c[nH]2)C1C (configuration not stated)	-4.23%
COc1ccc(S(=O)(=O)N(CC(=O)N2CCc3sccc3C2c2ccccc2C)C(C)C)cc1 (configuration not stated)	-2.82%
CCOC(=O)c1c(NC(=O)c2cccc3c2-c2ccccc2C3=O)c(-c2ccc(OC)c(OC)c2)cn1Cc1ccccc1	-5.46%
